Source: PubChem (several laboratories)
Shown are actives, neighbours in structure and some others; about 1.2% of the full set was active somewhere.
pCIP destab: p/CIP-EGFP fusion destabilizers, primary screen, fluorescence, F442A cells; Q05BA5; decrease of EGFP signal, % at 10 µM; 16 h; actives 0.01% (n = 290,000); AID 1984, 2009;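 active means EGFP signal decrease of at least 30% at 10 µM or well 3 SD below plate mean, unless failing retest; inactive means the rest, including hits failing retest or dose response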
GPR7 antag: GPR7 receptor antagonists, primary screen, cell-based, fluorescence, single concentration; Neuropeptides B/W receptor type 1 (Homo sapiens), P48145; GPR7-expressing cells, fluorescence antagonist assay; inhibition, % at 4.4 µM; actives 1.1% (n = 290,000); AID 1861, 2009; in the data active means inhibition above about 16%, passing the limit was not always enough;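 further: cells stimulated with the agonist NPW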
VLA-4 inh: inhibition in human VLA-4 binding assay, primary screen, VLA-4 allosteric modulator project, MLPCN library, flow cytometry, VLA-4 expressing cells. Integrin alpha-4 (Homo sapiens), P13612. ligand binding flow cytometry. inhibition, % (about 7 µM as worked out from the volumes in the protocol). actives 0.2% (n = 330,000). AID 2557, 2010; in the data active means inhibition above about 50%
JMJD2C inh: inhibitors of GASC-1 histone demethylase, primary screen, biochemical, fluorescence, DELFIA europium. GST-JMJD2C(1-420) H3K9me3 demethylation. actives 0.069% (n = 330,000). Lysine-specific demethylase 4C (Homo sapiens), Q9H3R0. AID 2099, 2009. inhibition, % at 2.35 µM;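 active means more than half of a compound's replicate wells show inhibition beyond 50%, single wells judged on their own value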;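 further: signal counts dimethyl H3K9 product captured on neutravidin plate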
Target sequence (Q9H3R0 1-420 limits assumed): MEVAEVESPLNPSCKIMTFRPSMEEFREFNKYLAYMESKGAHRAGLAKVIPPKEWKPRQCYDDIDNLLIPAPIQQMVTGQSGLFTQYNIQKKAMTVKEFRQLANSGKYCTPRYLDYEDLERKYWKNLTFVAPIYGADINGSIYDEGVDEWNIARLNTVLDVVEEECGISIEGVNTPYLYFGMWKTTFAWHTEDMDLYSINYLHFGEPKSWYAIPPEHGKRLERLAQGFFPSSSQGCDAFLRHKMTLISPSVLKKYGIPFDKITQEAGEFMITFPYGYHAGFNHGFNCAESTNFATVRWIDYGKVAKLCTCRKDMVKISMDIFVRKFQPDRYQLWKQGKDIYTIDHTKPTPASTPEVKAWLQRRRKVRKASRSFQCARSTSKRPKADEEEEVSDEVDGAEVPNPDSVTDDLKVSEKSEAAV
GPR7 antag cf: GPR7 receptor antagonists, confirmation, cell-based, fluorescence, single concentration. shares compounds with GPR7 antag. GPR7-expressing cells, calcium fluorescence antagonist mode. inhibition, % at 4.4 µM. actives 52% (n = 2,400). AID 1952, 2009; in the data active means inhibition above about 24%;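 further: stimulated with the GPR7 agonist NPW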
MCHR1 antag: MCHR1 antagonists in cells, counter-screen for GPR7 antagonist project, cell-based, fluorescence, human | shares compounds with GPR7 antag | MCHR1-expressing cells, fluorescence antagonist assay | inhibition, % at 4.4 µM | actives 62% (n = 2,400) | AID 2148, 2009; in the data active means inhibition above about 22%
VLA-4 mod pick: retest of VLA-4 allosteric modulators, confirmation, cell-based, cherry-picked plates, U937, HUTS-21 LIBS antibody | actives 2% (n = 1,300) | shares compounds with VLA-4 inh | U937 cells, HUTS-21 LIBS mAb binding, flow cytometry; LDV ligand present at threefold Kd | inhibition, % at 6.7 µM; in the data active means inhibition above about 40%
Numbers stand for hits; - = inactive; ? = inconclusive; . = no result given.

SMILES	pCIP destab	GPR7 antag	VLA-4 inh	JMJD2C inh	GPR7 antag cf	MCHR1 antag	others
N#C/C(=C\c1cc(O)c(O)c(O)c1)C(N)=O	-	-	-	-	.	.	VLA-4 mod pick=-
c1ccc(Cn2nnnc2C(c2cccs2)N2CCc3ccccc3C2)cc1 (stereo not drawn)	-	23	-	-	-	39
CC(NC(=S)NC1CCCCC1)c1ccc(C(C)(C)C)cc1 (stereo not drawn)	-	25	-	-	40	61
CCOc1ccc(N(CC(=O)Nc2ccc(OC)cc2)S(=O)(=O)c2c(C)noc2C)cc1	-	-	-	-	.	.
Cc1ccc(NC(=O)c2ccc3nc(N4CCOCC4)sc3c2)c(Cl)c1	-	-	-	-	.	.	VLA-4 mod pick=-
Cn1c(=O)c([N+](=O)[O-])c(Cl)c2ccccc21	-	26	.	-	51	76
CC(NCCC1(Cc2ccccc2Cl)CCOC(C)(C)C1)c1cccs1 (stereo not drawn)	-	27.6	-	-	30.9	-
Cn1c(=O)c(=O)n(C)c2cc(S(=O)(=O)N3CC(=O)N(CCc4ccccc4)C(=O)C3)ccc21	-	23.0	-	-	-	-
O=C1Cc2cc(S(=O)(=O)Nc3ccc(F)cc3Cl)ccc2N1	.	.	-	-	.	.
COc1cc(C2c3sc(=O)[nH]c3SC3C4CCC(C4)C23)ccc1O (stereo not drawn)	-	27	-	-	-	-
Nc1nc2c(nc(Br)n2[C@@H]2O[C@@H]3COP(=O)(O)O[C@H]3[C@H]2O)c(=O)[nH]1	.	.	-	-	.	.
Cc1ccc(C(=O)C[n+]2cc(-c3ccc(C)cc3)n3c2CCCCC3)cc1	-	60	-	-	32	50
C/C(=N\NC(=O)c1ccc(-n2cnnn2)cc1)c1ccc(C)cc1	.	.	-	-	.	.
C=CCn1c(SCc2c(C)noc2C)nc2ccccc2c1=O	-	26	-	-	-	24
Cc1ccc(OCCn2c(CCCO)nc3ccccc32)cc1	-	23	-	-	-	-
CN(C)CCCN(C(=O)c1ccc2c(c1)OCCO2)c1nc2ccc(Cl)cc2s1	-	51	-	-	61	46
Cc1ccc(OCC(=O)NCCNC(=O)c2ccccn2)cc1	-	-	-	-	.	.
Cc1ccccc1CN1C[C@@H]2C[C@@H](c3cn[nH]c3-c3ccc(F)cc3)N3CCC[C@@]23C1=O	-	.	-	-	.	-
CC(C)c1cc(N2CCN(C(=O)c3ccco3)CC2)n2c(nc3ccccc32)c1C#N	-	25	-	-	-	-
O=C(COC(=O)CNC(=O)C1CCCCC1)NCc1ccc(Cl)cc1	.	.	-	-	.	.
Cc1ccccc1NS(=O)(=O)c1ccc(Cl)cc1	-	-	-	-	.	.	VLA-4 mod pick=-
CCN(CC)C(=O)C1CC(=O)N(c2ccc(F)c(Cl)c2)C1 (stereo not drawn)	-	22	-	-	-	-
NC(=O)CN1C(=O)C(=O)N(Cc2ccccc2)C1=O	-	-	-	-	.	.	VLA-4 mod pick=-
O=C(CN1CCN(S(=O)(=O)c2ccccc2)CC1)Nc1ccc2c(c1)CCC2	-	-	-	-	.	.
CCOC(=O)C1(Cc2ccc(OC)cc2)CCN(C(=O)c2cc(C)on2)CC1	-	25.1	-	-	-	-
SMILES	pCIP destab	GPR7 antag	VLA-4 inh	JMJD2C inh	GPR7 antag cf	MCHR1 antag	others
COc1cccc(-c2sc3ccc(OC)cc3c2-c2ccc(O)cc2)c1	.	.	-	-	.	.
CCOC(=O)c1c(C)[nH]c(C(=O)COC(=O)CCSc2ccccc2)c1C	-	-	-	-	.	.
COC(=O)c1ccc(CSCc2ccc(C#N)cc2)cc1	-	48	-	-	55	56
Cc1cccc(NC(=O)C2CCN(C(=O)c3ccccc3C)CC2)n1	.	.	-	-	.	.	VLA-4 mod pick=-
COc1ccccc1CNCC(O)(c1ccc(F)cc1)c1ccc(F)cc1	-	40	-	-	41	36
O=C(Nc1ccccn1)c1ccc(Cl)c(S(=O)(=O)N2CCc3ccccc32)c1	.	.	-	-	.	.
CCc1ccc(N2C(=O)c3cc(N4CCOCC4)c([N+](=O)[O-])cc3C2=O)cc1	-	-	-	-	.	.	VLA-4 mod pick=-
O=C(Nc1ccccn1)C1CCCN1S(=O)(=O)c1ccc(Cl)cc1 (stereo not drawn)	-	-	-	-	.	.
O=C(NCCCn1ccnc1)C1CCN(S(=O)(=O)c2cc([N+](=O)[O-])ccc2Cl)CC1	.	.	-	-	.	.
C/C(CC(=O)Nc1ccc(N(C)C)cc1)=N\NC(=O)c1ccc([N+](=O)[O-])cc1	-	27	-	-	-	-
CC(O)CN(C)CC/C=C1/c2ccccc2CSc2ccccc21 (stereo not drawn)	-	22	-	-	-	-
N=c1c(C(=O)NCCc2ccccc2)cc2c(=O)n3ccccc3nc2n1CC1CCCO1 (stereo not drawn)	-	48	-	-	34	-
O=S(=O)(c1cccs1)N1CCN(Cc2cccc(F)c2)CC1	-	30	-	-	-	-
COc1cc(C(=O)NCc2ccc3c(c2)OCO3)c([N+](=O)[O-])cc1OC	-	-	-	-	.	.
CN(C)CCCN(C(=O)CCc1ccccc1)c1nc2ccc(Br)cc2s1	-	24	-	-	68	73
Cc1cc(-c2nnc(SCC(=O)Nc3cccc(F)c3)n2N)n[nH]1	-	-	-	-	.	.
COc1ccc(-n2c(=S)[nH]c3[nH]ncc3c2=O)cc1	-	23	-	-	-	-
COc1ccc(OCc2nnc(SCC(=O)NCC3CCCO3)n2N)cc1 (stereo not drawn)	.	.	-	-	.	.
N=c1c(C(=O)NCc2ccc(F)cc2)cc2c(=O)n3ccccc3nc2n1CC1CCCO1 (stereo not drawn)	-	22	89	-	26	-	VLA-4 mod pick=-
Cc1cc(=O)oc2c(C)c(OC(C)C(=O)NC(Cc3c[nH]c4ccc(O)cc34)C(=O)O)ccc12 (stereo not drawn)	-	-	-	?	.	.
